Results as given in paper PMC5540273 (PLoS ONE, 2017).

These compounds were tested on EGFR.
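Also: kd values determined as follow-up on hits from a single-replicate KINOMEscan panel screen.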

Q: How did the Kd turn out when Cn1cncc1-c1ccc2ncnc(Nc3ccc(OCc4ccccc4)cc3)c2c1 [GW320571] was run?
A: Its Kd is 0.049 µM.

Q: How did the Kd turn out when Cl.NC(=O)c1cccc(Nc2nccc(Nc3ccc(Oc4cccc(Cl)c4)c(Cl)c3)n2)c1 [GW659008] was run?
A: The Kd was 0.12 µM.

Q: Which Kd does the source give for Cl.O=C(Nc1cccc(-c2nn3ncccc3c2-c2ccnc(Nc3cccnc3)n2)c1)c1c(F)cccc1F [GSK312879] here?
A: The Kd was 0.038 µM.

Each compound was assayed on T1, ERK4.
T1 construct: gene MAPK4

Q: With Cc1cccc(-c2nc(C)cc(Nc3ccncc3)n2)n1 [GSK257997] as the compound, how does the Kd read?
A: Its Kd is greater than 10 µM.

Q: O=C(Nc1n[nH]c2nc(-c3nccs3)c(Br)cc12)C1CCCC1 [SB-742609] was tested. Which Kd did it give?
A: The Kd was greater than 10 µM.

Q: For CS(=O)(=O)c1ccc(-c2nc3n(c2-c2ccncc2)CCC3)cc1 [SKF-105942], which Kd is on record?
A: The Kd was greater than 10 µM.

The compounds below were run on FLT3.

Q: For O=C(Nc1n[nH]c2nc(-c3nccs3)c(Br)cc12)C1CC1 [SB-742251], which Kd is on record?
A: The Kd was 0.19 µM.

Q: How did the Kd turn out when Cn1ccc2ncnc(Oc3ccc(NC(=O)Nc4ccccc4)cc3)c21 was run?
A: Its Kd is 0.033 µM.

Q: Which Kd does the source give for Cc1ccc(NC(=O)Nc2cc(C(C)(C)C)nn2-c2ccccc2)cc1 [GSK1014915] here?
A: Its Kd is 0.026 µM.

Each compound was assayed on GAK.

Q: Which Kd does the source give for Cc1ccc(-c2cc(-c3c[nH]nc3-c3ccccn3)ccn2)cc1 [GW684088] here?
A: The Kd was 0.11 µM.

Q: With Fc1cc(Cl)ccc1Nc1ccnc2cc(I)ccc12 [GW551191] as the compound, how does the Kd read?
A: Its Kd is 0.34 µM.

Q: How did the Kd turn out when CSc1nn2c(=O)cc(N3CCOCC3)nc2n1Cc1cccc(C(F)(F)F)c1C [GSK2363608] was run?
A: The Kd was greater than 10 µM.

What follows are compounds tested on GSK3A.

Q: With O=C(Nc1n[nH]c2nc(-c3nccs3)c(Br)cc12)C1CC1 [SB-742251] as the compound, how does the Kd read?
A: Its Kd is 0.29 µM.

Q: For O=C(Nc1n[nH]c2nc(-c3nccs3)c(Br)cc12)C1CCCC1 [SB-742609], which Kd is on record?
A: The Kd was 0.061 µM.

Q: With Cc1nnc(-c2ccc3occ(-c4ccc(S(C)=O)cc4)c3c2)[nH]1 (stereo not drawn) as the compound, how does the Kd read?
A: The Kd was 0.19 µM.
